Test results: PubChem BioAssay (NCI)
About 83,000 compounds went through this panel and 20% of them were active in at least one assay; those are over-represented in the sample as a whole.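 Each cell line was grown in a 96-well plate and treated with one concentration of compound for 48 hours. Values below 10 were considered active.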 Values without a mark were called inactive. The source made the active and inactive calls.

Key:
Assay in all cases: NCI-60 one-dose screen, 48 h (100 = growth as untreated, 0 = no growth, -100 = all killed)
Details in all cases: 10 µM unless noted
HCT-15 colon = tested on: HCT-15 colon
HT29 colon = tested on: HT29 colon
SNB-75 CNS = tested on: SNB-75 CNS
SNB-19 CNS = tested on: SNB-19 CNS
U251 CNS = tested on: U251 CNS
PC-3 prostate = tested on: PC-3 prostate
SK-MEL-5 melanoma = tested on: SK-MEL-5 melanoma
UACC-62 melanoma = tested on: UACC-62 melanoma
LOX IMVI melanoma = tested on: LOX IMVI melanoma
SK-MEL-28 melanoma = tested on: SK-MEL-28 melanoma
SK-MEL-2 melanoma = tested on: SK-MEL-2 melanoma
EKVX NSCLC = tested on: EKVX NSCLC
SN12C renal = tested on: SN12C renal
UO-31 renal = tested on: UO-31 renal
TK-10 renal = tested on: TK-10 renal
ACHN renal = tested on: ACHN renal
CAKI-1 renal = tested on: CAKI-1 renal
A498 renal = tested on: A498 renal
CCRF-CEM leukemia = tested on: CCRF-CEM leukemia
MOLT-4 leukemia = tested on: MOLT-4 leukemia

Row | Compound | growth (HCT-15 colon) | growth (HT29 colon) | growth (SNB-75 CNS) | growth (SNB-19 CNS) | growth (U251 CNS) | growth (PC-3 prostate) | growth (SK-MEL-5 melanoma) | growth (UACC-62 melanoma) | growth (LOX IMVI melanoma) | growth (SK-MEL-28 melanoma) | growth (SK-MEL-2 melanoma) | growth (EKVX NSCLC) | growth (SN12C renal) | growth (UO-31 renal) | growth (TK-10 renal) | growth (ACHN renal) | growth (CAKI-1 renal) | growth (A498 renal) | growth (CCRF-CEM leukemia) | growth (MOLT-4 leukemia)
1 | C=CC(=O)Nc1cccc(C)c1Nc1cc(-c2cccnc2Cc2c(C)c(OC)cc(OC)c2C)ncn1 | 42.3% | 5.04% (active) | 23.9% | 23.3% | -16.1% (active) | 8.05% (active) | 57.9% | 38% | 13.9% | 44.3% | -29% (active) | 82.1% | 30.1% | 51% | -8.59% (active) | 29.7% | 36.4% | -4.92% (active) | -0.444% (active) | -7.26% (active)
2 | COc1ccc(-c2nc3ccccn3c2/C=C/C(=O)c2cc(OC)c(OC)c(OC)c2)cc1 | 50.4% | 45.2% | 44.3% | 72.4% | 36% | 56.2% | 26.9% | 45.2% | 44.2% | 41.1% | 52.6% | 90.4% | 54.8% | 42.9% | 73.6% | 43.1% | 59.1% | 55% | 41.7% | 61.6%
3 | COc1ccc(CN2C(=O)/C(=C\c3cc(OC)c(OC)c(OC)c3)c3ccccc32)cc1 | -55.8% (active) | 0.194% (active) | 8.57% (active) | 60.3% | -73.6% (active) | 10.9% | -25.1% (active) | -8.88% (active) | -76% (active) | -34.9% (active) | -41% (active) | 5.9% (active) | 12.8% | 5.84% (active) | 25.2% | -59.5% (active) | -53.9% (active) | 52.7% | 5.62% (active) | 1.82% (active)
4 | CCOC(=O)c1nnn(-c2ccccc2)c1C1=CN(C)CCC1 | 99% | 99.1% | 89.8% | 108% | 102% | 96.4% | 105% | 100% | 97.3% | 111% | 103% | 99% | 106% | 82% | 96.6% | 100% | 97.8% | 101% | 109% | 97.3%
5 | Cc1nn(-c2ccccc2)c2c1C(c1ccc([N+](=O)[O-])cc1)C(C#N)=C(N)O2 (stereo not given) | 106% | 105% | 87.7% | 102% | 110% | 102% | 122% | 96.1% | 101% | 116% | 123% | 115% | 101% | 70.4% | 141% | 108% | 115% | 111% | 90.3% | 101%
6 | COc1ccc(/C(C)=C(\c2ccc(Cl)cc2)c2ccc(OCCN3CCCCC3)cc2)cc1F | 0.563% (active) | 4.57% (active) | 65% | 58.3% | 34.1% | 28% | 57.1% | -33% (active) | -73.1% (active) | -21.3% (active) | 64.1% | 47.7% | 47.4% | 11.6% | 68.7% | 59.2% | 17.8% | 76% | 31% | 23.8%
7 | N#Cc1c(N)n2c(nc1=Nc1ccc(Cl)cc1)sc1cc(Cl)ccc12 | 96.2% | 33.4% | 21.1% | 75.5% | 71% | 62.5% | 61.1% | 63.4% | 79.7% | 57.6% | 69.8% | 62.3% | 88.4% | 61.3% | 108% | 91.3% | 75.5% | 91.1% | 92% | 27.8%
8 | COc1ccc(C2CC(c3ccc4ccccc4c3)=NN2c2nc(O)c(C3=c4cc(Cl)ccc4=NC3=O)s2)cc1 (stereo not given) | -33.4% (active) | -46.5% (active) | -51.5% (active) | 3.08% (active) | -94.6% (active) | -44.4% (active) | -95.2% (active) | -46.5% (active) | -75.7% (active) | -18.8% (active) | -77% (active) | -74.3% (active) | -30.5% (active) | -85% (active) | -66.6% (active) | -63.8% (active) | -50.4% (active) | -84.3% (active) | -19% (active) | -21.5% (active)
9 | O=S(=O)(Nc1ccsc1-c1nc(-c2ccccc2)no1)c1cc(Cl)cc(Cl)c1 | 91.9% | 98.5% | 73% | 98.8% | 97.8% | 86.7% | 93.5% | 83.6% | 96.5% | 88.2% | 105% | 95.6% | 91.3% | 83.2% | 102% | 98.2% | 86.9% | 91.1% | 101% | 104%
10 | COC(=O)/C(=C\c1ccc(OC)cc1)C(=O)N1c2ccccc2Sc2ccccc21 | 24% | 15.3% | 2.37% (active) | 66.9% | 50.3% | 53% | 41.5% | 19.5% | 50.6% | 50.9% | 35.5% | 59.3% | 71.1% | 52.6% | 92.9% | 58.3% | 29.4% | 7.6% (active) | 43.1% | 34.5%
11 | CC(C)(C)Nc1c(-c2c3ccccc3cc3ccccc23)nc2ccccn12 | 79.7% | 55.3% | 64% | 74.1% | 68.2% | 37.9% | 84% | 50.6% | 85.9% | 82.2% | 77.1% | 70.1% | 82.3% | 49.8% | 76% | 77.8% | 50.1% | 88.2% | 61.7% | 45.5%
12 | O=C1CC(c2ccc3c(c2)OCO3)Nc2cc3c(cc21)OCO3 (stereo not given) | 14% | 1.47% (active) | 14.3% | 28.3% | 7.39% (active) | 17.7% | 1.16% (active) | 21% | 25.3% | 65.6% | 11.7% | 36.2% | 22.7% | 52.6% | 34.6% | 45.8% | 43.4% | -17.4% (active) | 9.73% (active) | 26%
13 | Nc1nc(I)c2ncn(C3OC(CO)C(O)C3O)c2n1 (stereo not given) | 104% | 141% | 130% | 102% | 100% | 124% | 102% | 90.4% | 93.5% | 126% | 159% | 96.6% | 100% | 96% | 134% | 111% | 9.47% (active) | 103% | 116% | 109%
14 | CCO/C=N/C1=C(C#N)C(c2ccc(OC)cc2)c2c(c3ccccc3n(C)c2=O)O1 (stereo not given) | 103% | 104% | 78.1% | 101% | 103% | 98.4% | 102% | 98.7% | 99.1% | 110% | 108% | 101% | 98.9% | 72.8% | 112% | 100% | 89.6% | 111% | 100% | 103%
15 | Cn1cc(Nc2nccc(-c3ccc(N4CCCC4)c(C#N)c3)n2)cn1 | 21.3% | 20.3% | 24.5% | 62.3% | 35.8% | 43% | 38.8% | 28.8% | 32.6% | 64% | 3.95% (active) | 57% | 44.9% | 31.9% | 40.7% | 26.7% | 16.7% | 48% | 34% | 17.2%
